# Rows were chosen to be rich in hits. Some 19% of all compounds tested hit in one or more screens of this group.
# IL1B secr inh = blocks inflammasome-driven IL-1 beta release; THP-1 LPS/ATP IL-1B secretion, AlphaLISA, 16 h; active compounds read low; activity change, % at 57.5 µM; actives 4.7% (n = 360,000); in the data active means activity change below about -50%; inconclusive means mostly about -30% to -49%; further: on the % scale 0 is the no-effect control and ±100 the full control effect
#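 THP-1 cells pretreated 1 hr with compounds (up to 57.5 uM final), then stimulated with LPS (250 ng/mL final) plus ATP (1.25 mM final); secreted IL-1B measured by AlphaLISA after 16 hr, decreased signal indicating inhibition.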
# TGFb SMAD3 inh = TGF-b pathway inhibition | AID 588855 | actives 1.2% (n = 410,000) | Potency, µM (titrated, usually from 46.1 µM), for the others: at the highest dose activity, negative = inhibition, most hits filed as inhibitors | HepG2 CAGA-GFP TGF-b/SMAD3 reporter, GFP fluorescence, 18 h; TGF-beta stimulated, 500 pg/mL final; further: potency means the concentration at half of the fitted maximal effect; on the % scale 0 is the no-effect control and ±100 the full control effect; nearly all actives have a fitted effect of over 65% in size
#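 Inhibition was scored as loss of TGF-beta-induced (500 pg/mL final, 18 hours, 37 degrees C) GFP in HEPG2 cells carrying a CAGA-GFP reporter, in DMEM with 1% FBS. Well GFP was summed per cell; Activity was normalised to unstimulated and stimulated DMSO wells, then concentration-response fitting.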
# TDP1 cell CPT = DT40-hTDP1 cell growth loss with CPT. chicken DT40 Tdp1-/-;hTDP1 cells + 20 nM CPT, ATP luminescence, 48 h. Potency, µM (highest dose often 46.2 µM), for the others: top-dose activity change, negative = growth inhibition, actives largely listed as inhibitors. actives 12% (n = 420,000). AID 686979; further: potency means the concentration at half of the fitted maximal effect; on the % scale 0 is the no-effect control and ±100 the full control effect; nearly all actives have a fitted effect of over 55% in size
#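 Chicken DT40 Tdp1-/- cells complemented with human TDP1, 400 cells/well, exposed to compounds plus 20 nM camptothecin for at least 48 h at 37 C; viability read as ATP content by CellTiter-Glo luminescence.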
# TDP1 block = blocks human tyrosyl-DNA phosphodiesterase 1 | Q9NUW8 | recombinant TDP1, AlphaScreen DNA substrate cleavage | Potency, µM (series often up to 130 µM), for inactives: at the top dose activity change, negative = inhibition, hits mostly inhibitors | actives 0.28% (n = 350,000); further: potency means the concentration at half of the fitted maximal effect; on the % scale 0 is the no-effect control and ±100 the full control effect; nearly all actives have a fitted effect of over 40% in size
# Target sequence (Q9NUW8 whole entry, looked up): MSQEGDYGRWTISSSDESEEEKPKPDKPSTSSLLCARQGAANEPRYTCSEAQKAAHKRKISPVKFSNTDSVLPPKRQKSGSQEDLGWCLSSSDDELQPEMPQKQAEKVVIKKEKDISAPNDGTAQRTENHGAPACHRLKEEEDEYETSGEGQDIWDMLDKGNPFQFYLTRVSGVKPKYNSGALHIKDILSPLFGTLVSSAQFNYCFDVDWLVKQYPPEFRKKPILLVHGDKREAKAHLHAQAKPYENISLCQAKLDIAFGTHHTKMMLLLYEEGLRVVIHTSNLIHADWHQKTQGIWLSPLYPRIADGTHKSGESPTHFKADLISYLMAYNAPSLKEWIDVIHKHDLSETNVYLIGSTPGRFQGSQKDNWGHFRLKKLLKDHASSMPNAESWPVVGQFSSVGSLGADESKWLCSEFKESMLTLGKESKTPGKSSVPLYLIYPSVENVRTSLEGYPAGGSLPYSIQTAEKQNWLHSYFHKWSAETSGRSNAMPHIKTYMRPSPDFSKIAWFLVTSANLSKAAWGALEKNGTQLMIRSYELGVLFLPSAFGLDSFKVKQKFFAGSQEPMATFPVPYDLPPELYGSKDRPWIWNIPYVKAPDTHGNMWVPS
#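 Recombinant E. coli-expressed Tdp1 (1 nM) preincubated with compound 15 min at RT, then 5'-biotin/3'-phosphotyrosine-FITC DNA substrate (15 nM) added for 5 min. AlphaScreen beads (10 ug/ml) added, 10 min RT; tyrosine-FITC cleavage read as signal loss.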
# TDP1 cell noCPT = qHTS for Inhibitors of human tyrosyl-DNA phosphodiesterase 1 (TDP1): qHTS in cells in absence of CPT. DT40 Tdp1-/- hTDP1 cells, no CPT, ATP luminescence, 48 h. Potency, µM (titrated, usually from 46.2 µM), without a hit: at the highest dose activity change, negative = growth inhibition, actives largely listed as inhibitors. actives 15% (n = 420,000); further: potency means the concentration at half of the fitted maximal effect; on the % scale 0 is the no-effect control and ±100 the full control effect; nearly all actives have a fitted effect of over 55% in size
#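 Cells were dispensed at 400 per well, compounds added by pin tool, plates incubated ≥48 hr at 37 °C, then CellTiter-Glo added for 30 min at room temperature before luminescence reading. Line: DT40 Tdp1-/- complemented with hTDP1; camptothecin omitted.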
# HepG2 viability = counter-screen for TGF-b inhibitors: cytotoxicity in HepG2 cells | HepG2 CAGA-GFP viability, ATP luminescence, 18 h | actives 0.76% (n = 410,000) | Potency, µM (highest dose often 46.1 µM), inactives show top-dose activity change, negative = cytotoxicity, hits mostly cytotoxic; further: potency means the concentration at half of the fitted maximal effect
#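 HepG2 CAGA-GFP cells (1000/well, DMEM with 1% FBS) received compound, then TGF-beta at 500 pg/mL final, and were incubated 18 hours at 37 degrees C. Viability was read by CellTiter-Glo luminescence. Media-only wells were set as complete cell-killing and DMSO as no toxicity.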
# The depositor's hits bear a star; ? = inconclusive; . = no result shown; [ ] = dose if it differs, or a comment. Unless noted, the call rests on the fitted dose curve; in most records, active means well fitted curve in the direction sought with a large enough effect; inconclusive means small, poorly fitted or top-dose-only effect, or another doubt; inactive means no such curve, though single readings can be large; an effect the other way counts as inactive or inconclusive.
SMILES,IL1B secr inh,TGFb SMAD3 inh,TDP1 cell CPT,TDP1 block,TDP1 cell noCPT,HepG2 viability
COc1ccc(CCN2C(=O)COc3ccccc3C2C(=O)Nc2ccc3c(c2)OCCO3)cc1OC (centres undefined),16,.,?,.,21µM*,.
C=CCNC(=O)C(=O)NCC(c1ccc2c(c1)OCO2)N1CCN(c2ccc(F)cc2)CC1 (centres undefined),36,2%,16µM*,6%,?,10%
O=C(CN1CCCc2ccccc21)N/N=C/c1ccc(F)cc1F,-2,-5%,21µM*,.,15µM*,-3%
CC[C@H](C)Cc1cn([C@@H](CCCCN)C(=O)NCCCCCCCCCCC(=O)N2CCNCC2)nn1,6,19%,-5%,2%,-30%,-2%
Cc1ccccc1C(=O)N1CCC(C(=O)N2CCN(c3ncccn3)CC2)CC1,34,2%,2%,-4%[56.1 µM],13%,-7%
COc1ccc(C(=O)Nc2ccnn2C2CCN(C(C)CSC)CC2)cc1 (centres undefined),-11,20%,3%,4%,20%,1%
CC1CC(C)CN(C(=O)c2cc3ccccc3o2)C1 (centres undefined),-14,-4%,5%,.,?,0%
COc1cc2c(cc1OC)CN(C1CCCN(Cc3cc(Cl)ccc3O)C1)CC2 (centres undefined),0,-28%,16µM*,3%,?,-27%
Clc1ccc(Cn2c(/C=C/c3ccco3)nc3ccccc32)cc1,-94*,3%,?,8%,?,8%
Cc1cccc(OCCCCn2c(C3CC(=O)N(c4ccccc4Cl)C3)nc3ccccc32)c1 (centres undefined),.,?,3.7µM*,10%,?,3%
Cc1c(CN2CCc3c([nH]c4ccccc34)C2C2CCCCC2)cnn1C (centres undefined),-7,-17%,-3%,3%,16µM*,-8%
CC1=C(C(=O)Nc2cccnc2)C(c2ccc(F)cc2)n2nc(SCc3ccccc3F)nc2N1 (centres undefined),.,5%,-17%,6%,-6%,-12%
Cc1ccccc1OCc1ccc(-c2nc(C#N)c(NCc3cccnc3)o2)o1,.,?,15µM*,8%,21µM*,-36%
Cc1cc(OCc2cc(C(=O)N3CCCCCC3)no2)cc(C)c1Cl,0,?,15µM*,-8%,?,-8%
C=CCn1c(SCc2nc3sc(C(=O)O)c(C)c3c(=O)[nH]2)nnc1-c1ccc(C(C)(C)C)cc1,-16,7%,-8%,20µM*,-4%,11%
Cc1ccc2nc(CSc3nnc(Nc4ccccc4F)s3)cc(=O)n2c1,0,?,?,?,16µM*,-23%
O=C(COCc1ccccc1)N[C@@H]1c2ccccc2CC[C@@H]1OCc1ccccc1,-51*,?,?,-4%[56.1 µM],?,-5%
O=C(CN1C(=O)C2CCCCN2c2ccc(C(=O)N3CCCC3)cc21)NCc1ccccc1 (centres undefined),.,-5%,-29%,1%,?,-18%
Cc1nn2c(N)c(-c3ccccc3)cnc2c1-c1ccc(Cl)cc1,-69*,?,16µM*,.,?,-35%
Cc1cc(C)c(S(=O)(=O)N2CCN(C(=O)c3ccc(-n4nc(C)c(Cl)c4C)cc3)CC2)c(C)c1,-15,?,23µM*,.,16µM*,-7%
Cc1cc(=O)[nH]c(SCC(=O)c2ccc(F)c(C)c2)n1,12,6%,-30%,.,?,-2%
O=C(COC(=O)c1ccc([N+](=O)[O-])s1)c1ccc[nH]1,17,5%,?,-10%,1%,-42%
Cc1ccc(C(=O)N2CCC(N3CCC(C(=O)N4CCOCC4)CC3)CC2)cc1C,10,-12%,17%,3%,-4%,-3%
CCN(CC(=O)Nc1ccccc1C(F)(F)F)C(=O)c1ccc(=O)n(Cc2ccccc2)n1,3,-2%,-25%,.,-16%,-22%
Cc1nc(SCC(=O)NCc2ccco2)c2c(C)c(C)sc2n1,11,-5%,-28%,1%,-19%,-6%
SMILES,IL1B secr inh,TGFb SMAD3 inh,TDP1 cell CPT,TDP1 block,TDP1 cell noCPT,HepG2 viability
COc1ccccc1N(Cc1cc(=O)[nH]c2ccccc12)C(=O)c1cccc([N+](=O)[O-])c1,-18,-1%,21µM*,2%,?,-1%
N#CC1(NC(=O)COC(=O)c2nc(Cl)c(Cl)c(N)c2Cl)CCCCC1,29,15%,-2%,-4%,0%,0%
Cn1c(=O)c2c(SCC(=O)NCc3ccco3)nc(-c3ccccc3F)nc2n(C)c1=O,.,26%,-8%,0%,-13%,4%
COc1ccc(CN(C)CC2CCCN(CCc3ccc(F)cc3)C2)c(OC)c1OC (centres undefined),.,?,23µM*,.,15µM*,-35%
Cc1c(C(=O)OCC(=O)Nc2ccccc2OC(F)F)cccc1[N+](=O)[O-],16,12%,-13%,-1%,-17%,8%
Cc1cccc2cc3c(N)c(C(=O)N4CCOCC4)sc3nc12,-55*,10%,2.1µM*,-5%,1.6µM*,-12%

# Assay outcomes: PubChem BioAssay, National Center for Advancing Translational Sciences (NCATS)
